What all share (assay): DAPPL (digital affinity profiling via proximity ligation, sequencing); 10 mM Tris-HCl pH 7.5, 50 mM NaCl, 1 mM DTT, 4% glycerol, room temperature, 30 min; GST-TFs on glutathione beads, 16-mer random dsDNA library, 0.1% formaldehyde crosslink after washing; high values mean tight binding
Test [1] addresses T1, FLI1 (Homo sapiens, UniProt Q01543 1-452).
T1 sequence: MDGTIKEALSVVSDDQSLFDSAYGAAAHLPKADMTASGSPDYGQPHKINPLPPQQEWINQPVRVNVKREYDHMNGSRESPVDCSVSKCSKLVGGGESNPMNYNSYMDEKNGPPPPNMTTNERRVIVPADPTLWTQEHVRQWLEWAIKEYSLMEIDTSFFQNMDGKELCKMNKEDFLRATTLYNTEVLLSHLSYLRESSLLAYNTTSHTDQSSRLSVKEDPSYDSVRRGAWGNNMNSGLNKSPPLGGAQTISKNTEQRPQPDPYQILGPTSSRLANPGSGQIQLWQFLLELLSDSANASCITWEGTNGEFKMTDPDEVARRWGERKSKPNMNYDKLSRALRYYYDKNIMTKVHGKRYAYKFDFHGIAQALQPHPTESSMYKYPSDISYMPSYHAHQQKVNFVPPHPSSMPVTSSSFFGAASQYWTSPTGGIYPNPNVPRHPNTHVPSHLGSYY
To be noted: protein: recombinant; tags: N-terminal GST; dsDNA, one strand shown. The essentials: (§1)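 Binding signal is given per hexamer as its read frequency for a factor divided by its frequency in the tag-only sample. GST-fused human transcription factors were expressed in yeast, captured on glutathione beads, barcoded with DNA and pooled with that sample, then incubated with 200 nmole of a 16-mer random double-stranded DNA library in Tris/NaCl/DTT/glycerol buffer for 30 min at room temperature. The pools were then washed, crosslinked, proximity-ligated, amplified by PCR and sequenced on an Illumina NextSeq500.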

In test [2] the target is T2, ELK1 (Homo sapiens, UniProt P19419 1-428).
T2 sequence: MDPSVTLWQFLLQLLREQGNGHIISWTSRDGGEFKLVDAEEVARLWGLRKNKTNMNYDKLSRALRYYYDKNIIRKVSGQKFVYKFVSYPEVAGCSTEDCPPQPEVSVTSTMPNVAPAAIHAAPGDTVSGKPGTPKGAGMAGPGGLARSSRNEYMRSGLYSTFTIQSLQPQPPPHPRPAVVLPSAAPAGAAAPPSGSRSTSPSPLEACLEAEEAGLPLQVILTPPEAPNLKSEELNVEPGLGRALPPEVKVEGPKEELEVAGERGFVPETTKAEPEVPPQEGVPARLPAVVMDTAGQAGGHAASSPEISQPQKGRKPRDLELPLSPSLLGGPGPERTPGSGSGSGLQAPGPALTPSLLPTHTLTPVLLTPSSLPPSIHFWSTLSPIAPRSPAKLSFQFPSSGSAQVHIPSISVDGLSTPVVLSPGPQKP
To be noted: protein: recombinant; tags: N-terminal GST; dsDNA, one strand shown. The method in brief: as §1

The target in test [3] is T3, GABPA (Homo sapiens, UniProt Q06546 1-454).
T3 sequence: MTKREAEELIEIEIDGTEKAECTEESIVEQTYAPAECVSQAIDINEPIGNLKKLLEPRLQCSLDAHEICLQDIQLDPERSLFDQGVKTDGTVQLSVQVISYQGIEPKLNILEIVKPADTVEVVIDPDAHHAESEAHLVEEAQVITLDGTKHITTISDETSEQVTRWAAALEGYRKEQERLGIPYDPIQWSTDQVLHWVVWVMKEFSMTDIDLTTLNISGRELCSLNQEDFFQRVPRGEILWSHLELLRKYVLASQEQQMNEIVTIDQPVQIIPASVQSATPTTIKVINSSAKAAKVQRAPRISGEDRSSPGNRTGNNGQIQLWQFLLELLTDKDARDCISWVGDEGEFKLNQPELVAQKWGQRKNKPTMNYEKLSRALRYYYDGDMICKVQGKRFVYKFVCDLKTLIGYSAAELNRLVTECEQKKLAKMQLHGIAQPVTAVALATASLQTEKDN
The conditions noted are these: protein: recombinant; tags: N-terminal GST; dsDNA, one strand shown. The method in brief:
as §1

Test [4] addresses T4, ERG (Homo sapiens, UniProt P11308 1-479).
T4 sequence: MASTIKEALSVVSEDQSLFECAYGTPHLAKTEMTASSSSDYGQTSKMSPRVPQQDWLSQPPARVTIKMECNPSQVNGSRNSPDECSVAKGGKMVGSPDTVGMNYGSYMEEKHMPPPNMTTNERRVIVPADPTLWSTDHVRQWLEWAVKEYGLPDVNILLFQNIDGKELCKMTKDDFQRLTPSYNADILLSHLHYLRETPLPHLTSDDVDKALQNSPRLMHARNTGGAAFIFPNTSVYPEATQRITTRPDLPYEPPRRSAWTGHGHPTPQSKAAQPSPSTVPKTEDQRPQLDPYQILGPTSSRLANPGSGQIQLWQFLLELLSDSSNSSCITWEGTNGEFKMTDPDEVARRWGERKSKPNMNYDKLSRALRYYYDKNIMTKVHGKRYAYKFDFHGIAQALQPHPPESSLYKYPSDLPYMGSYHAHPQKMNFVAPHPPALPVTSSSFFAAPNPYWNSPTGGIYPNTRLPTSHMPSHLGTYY
The conditions noted are these: protein: recombinant; tags: N-terminal GST; dsDNA, one strand shown. The essentials: as §1

For test [5], the target named is ELF1 (Homo sapiens, UniProt P32519 1-619). To be noted: protein: recombinant; tags: N-terminal GST; dsDNA, one strand shown. The essentials: as §1
ELF1, sequence (P32519 whole entry): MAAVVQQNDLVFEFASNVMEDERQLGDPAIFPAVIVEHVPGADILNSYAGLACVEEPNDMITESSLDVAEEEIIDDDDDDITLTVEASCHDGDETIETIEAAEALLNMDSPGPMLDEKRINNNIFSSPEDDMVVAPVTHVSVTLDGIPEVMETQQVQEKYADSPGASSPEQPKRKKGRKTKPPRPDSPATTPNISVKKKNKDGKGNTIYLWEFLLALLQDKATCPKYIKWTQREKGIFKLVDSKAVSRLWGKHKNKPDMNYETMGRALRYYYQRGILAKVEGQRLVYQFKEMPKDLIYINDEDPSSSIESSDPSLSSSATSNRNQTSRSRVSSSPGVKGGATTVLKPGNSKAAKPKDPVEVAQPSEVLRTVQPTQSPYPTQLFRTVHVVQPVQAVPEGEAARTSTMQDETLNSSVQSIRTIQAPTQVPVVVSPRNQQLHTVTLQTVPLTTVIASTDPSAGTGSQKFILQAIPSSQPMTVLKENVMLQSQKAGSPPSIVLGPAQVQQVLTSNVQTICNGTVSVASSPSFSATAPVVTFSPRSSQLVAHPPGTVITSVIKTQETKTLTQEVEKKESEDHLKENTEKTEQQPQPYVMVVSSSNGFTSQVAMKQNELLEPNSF
The target in test [6] is T5, EHF (Homo sapiens, UniProt Q9NZC4 1-300).
T5 sequence: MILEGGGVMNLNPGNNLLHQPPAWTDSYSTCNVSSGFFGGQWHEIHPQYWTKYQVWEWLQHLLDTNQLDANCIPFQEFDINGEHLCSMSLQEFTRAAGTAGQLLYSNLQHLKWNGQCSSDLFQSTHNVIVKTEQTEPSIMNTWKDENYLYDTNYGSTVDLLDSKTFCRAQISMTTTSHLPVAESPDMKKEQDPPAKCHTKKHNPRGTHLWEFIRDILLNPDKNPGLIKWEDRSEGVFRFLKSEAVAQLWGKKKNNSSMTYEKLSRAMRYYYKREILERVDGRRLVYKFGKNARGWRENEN
The conditions noted are these: protein: recombinant; tags: N-terminal GST; dsDNA, one strand shown. The essentials: as §1

Test [7] has as its target SPI1 (Homo sapiens, UniProt P17947 1-270). The conditions noted are these: protein: recombinant; tags: N-terminal GST; dsDNA, one strand shown. The method in brief: as §1
The target of test [8] is SPIB (Homo sapiens, UniProt Q01892 1-262). To be noted: protein: recombinant; tags: N-terminal GST; dsDNA, one strand shown. The essentials: as §1
SPIB, sequence (Q01892 whole entry): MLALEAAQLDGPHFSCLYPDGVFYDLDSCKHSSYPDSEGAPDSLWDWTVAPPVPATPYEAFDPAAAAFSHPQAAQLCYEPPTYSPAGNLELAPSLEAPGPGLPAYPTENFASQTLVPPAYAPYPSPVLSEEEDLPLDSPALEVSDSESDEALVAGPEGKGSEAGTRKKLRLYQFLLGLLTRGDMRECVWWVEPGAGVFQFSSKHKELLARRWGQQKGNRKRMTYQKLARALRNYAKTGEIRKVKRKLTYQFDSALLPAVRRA
For test [9], the target named is T6, ELK3 (Homo sapiens, UniProt P41970 1-407).
T6 sequence: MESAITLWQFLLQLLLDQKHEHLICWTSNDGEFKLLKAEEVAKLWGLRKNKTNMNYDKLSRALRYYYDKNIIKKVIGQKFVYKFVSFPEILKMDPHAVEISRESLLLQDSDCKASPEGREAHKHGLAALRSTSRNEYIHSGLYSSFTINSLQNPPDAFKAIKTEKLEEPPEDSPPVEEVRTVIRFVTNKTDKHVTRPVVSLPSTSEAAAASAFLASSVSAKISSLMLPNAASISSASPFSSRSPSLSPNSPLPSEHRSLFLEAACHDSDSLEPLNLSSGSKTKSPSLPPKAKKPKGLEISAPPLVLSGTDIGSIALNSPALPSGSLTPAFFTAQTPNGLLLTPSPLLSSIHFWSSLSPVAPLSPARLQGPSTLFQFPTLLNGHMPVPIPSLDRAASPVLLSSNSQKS
To be noted: protein: recombinant; tags: N-terminal GST; dsDNA, one strand shown. The method in brief:
as §1

Test [10] deals with T7, FEV (Homo sapiens, UniProt Q99581 1-238).
T7 sequence: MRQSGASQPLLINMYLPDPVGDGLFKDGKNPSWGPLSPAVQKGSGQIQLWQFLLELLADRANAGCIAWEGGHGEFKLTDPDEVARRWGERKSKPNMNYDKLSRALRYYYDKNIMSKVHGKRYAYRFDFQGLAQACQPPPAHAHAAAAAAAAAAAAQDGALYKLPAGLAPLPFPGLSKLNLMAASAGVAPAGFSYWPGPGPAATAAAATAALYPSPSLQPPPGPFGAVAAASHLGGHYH
To be noted: protein: recombinant; tags: N-terminal GST; dsDNA, one strand shown. The essentials:
as §1

The target in test [11] is ETV5 (Homo sapiens, UniProt P41161 1-510). The conditions noted are these: protein: recombinant; tags: N-terminal GST; dsDNA, one strand shown. The method in brief: as §1
ETV5, sequence (P41161 whole entry): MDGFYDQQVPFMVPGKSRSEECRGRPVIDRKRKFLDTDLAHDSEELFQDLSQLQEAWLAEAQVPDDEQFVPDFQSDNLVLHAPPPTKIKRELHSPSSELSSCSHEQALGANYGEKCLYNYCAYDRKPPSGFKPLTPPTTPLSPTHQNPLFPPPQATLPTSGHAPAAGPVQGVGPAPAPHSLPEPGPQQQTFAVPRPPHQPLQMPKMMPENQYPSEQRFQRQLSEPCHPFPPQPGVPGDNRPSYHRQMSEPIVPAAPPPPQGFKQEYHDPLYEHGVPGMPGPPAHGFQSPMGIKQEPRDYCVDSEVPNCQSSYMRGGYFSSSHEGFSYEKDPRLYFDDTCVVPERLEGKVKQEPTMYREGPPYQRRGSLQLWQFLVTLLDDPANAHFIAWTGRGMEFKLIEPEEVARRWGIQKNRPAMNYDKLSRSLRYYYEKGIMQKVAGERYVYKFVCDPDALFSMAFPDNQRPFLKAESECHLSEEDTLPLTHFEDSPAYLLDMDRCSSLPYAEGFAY
Test [12] concerns the target HSF1 (Homo sapiens, UniProt Q00613 1-529). To be noted: protein: recombinant; tags: N-terminal GST; chain copies: 3; dsDNA, one strand shown. The essentials:
as §1

For test [13], the target named is T8, SPIC (Homo sapiens, UniProt Q8N5J4 1-248).
T8 sequence: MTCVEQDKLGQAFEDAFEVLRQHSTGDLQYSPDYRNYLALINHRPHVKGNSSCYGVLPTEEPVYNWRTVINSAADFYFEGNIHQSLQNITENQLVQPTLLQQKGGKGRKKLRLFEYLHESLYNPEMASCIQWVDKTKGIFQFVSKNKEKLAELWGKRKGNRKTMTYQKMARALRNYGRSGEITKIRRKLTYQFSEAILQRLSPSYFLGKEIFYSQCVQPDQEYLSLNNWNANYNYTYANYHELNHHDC
To be noted: protein: recombinant; tags: N-terminal GST; dsDNA, one strand shown. The method in brief: as §1

Test [14] deals with ELF4 (Homo sapiens, UniProt Q99607 1-663). To be noted: protein: recombinant; tags: N-terminal GST; dsDNA, one strand shown. The essentials: as §1
ELF4, sequence (Q99607 whole entry): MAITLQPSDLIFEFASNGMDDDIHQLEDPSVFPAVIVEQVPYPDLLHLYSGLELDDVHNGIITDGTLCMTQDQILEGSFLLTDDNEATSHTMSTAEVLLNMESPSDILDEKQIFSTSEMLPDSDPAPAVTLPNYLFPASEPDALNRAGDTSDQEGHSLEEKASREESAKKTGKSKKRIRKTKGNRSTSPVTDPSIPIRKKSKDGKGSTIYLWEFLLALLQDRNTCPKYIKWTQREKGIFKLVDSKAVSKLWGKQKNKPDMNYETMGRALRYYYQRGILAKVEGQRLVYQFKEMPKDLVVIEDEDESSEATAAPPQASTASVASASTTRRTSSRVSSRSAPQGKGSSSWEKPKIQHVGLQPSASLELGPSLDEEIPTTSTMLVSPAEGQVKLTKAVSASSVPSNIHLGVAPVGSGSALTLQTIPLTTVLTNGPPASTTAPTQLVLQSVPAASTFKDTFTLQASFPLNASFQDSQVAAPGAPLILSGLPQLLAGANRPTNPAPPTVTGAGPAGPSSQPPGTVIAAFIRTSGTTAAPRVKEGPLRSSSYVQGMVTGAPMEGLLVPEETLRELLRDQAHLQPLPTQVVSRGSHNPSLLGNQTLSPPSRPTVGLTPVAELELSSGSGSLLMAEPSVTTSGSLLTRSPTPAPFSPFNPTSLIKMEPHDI
Test [15] addresses T9, ELK4 (Homo sapiens, UniProt P28324-2 1-405).
T9 sequence: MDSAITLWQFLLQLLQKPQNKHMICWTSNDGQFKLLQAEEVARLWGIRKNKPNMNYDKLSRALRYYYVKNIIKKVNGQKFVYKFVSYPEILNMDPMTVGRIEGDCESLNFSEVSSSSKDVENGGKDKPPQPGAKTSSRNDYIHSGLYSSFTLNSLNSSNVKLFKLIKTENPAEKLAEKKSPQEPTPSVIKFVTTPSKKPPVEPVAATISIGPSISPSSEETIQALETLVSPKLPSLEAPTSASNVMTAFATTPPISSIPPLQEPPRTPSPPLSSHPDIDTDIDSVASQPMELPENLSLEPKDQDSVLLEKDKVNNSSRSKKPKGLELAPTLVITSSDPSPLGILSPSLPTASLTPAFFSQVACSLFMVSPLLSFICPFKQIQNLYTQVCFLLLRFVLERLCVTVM
To be noted: protein: recombinant; tags: N-terminal GST; dsDNA, one strand shown. The method in brief:
as §1

The target of test [16] is T10, ETV2 (Homo sapiens, UniProt O00321 1-342).
T10 sequence: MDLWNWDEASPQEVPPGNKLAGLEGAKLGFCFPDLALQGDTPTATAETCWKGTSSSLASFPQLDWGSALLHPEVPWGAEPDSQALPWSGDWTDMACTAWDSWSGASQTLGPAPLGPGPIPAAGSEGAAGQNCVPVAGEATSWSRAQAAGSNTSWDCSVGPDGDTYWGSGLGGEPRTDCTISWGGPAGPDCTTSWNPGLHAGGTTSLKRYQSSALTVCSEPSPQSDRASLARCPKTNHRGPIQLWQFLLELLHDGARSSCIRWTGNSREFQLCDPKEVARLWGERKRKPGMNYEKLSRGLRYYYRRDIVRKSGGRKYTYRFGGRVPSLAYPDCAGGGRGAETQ
The conditions noted are these: protein: recombinant; tags: N-terminal GST; dsDNA, one strand shown. The method in brief:
as §1

The target of test [17] is T11, ELF3 (Homo sapiens, UniProt P78545 1-371).
T11 sequence: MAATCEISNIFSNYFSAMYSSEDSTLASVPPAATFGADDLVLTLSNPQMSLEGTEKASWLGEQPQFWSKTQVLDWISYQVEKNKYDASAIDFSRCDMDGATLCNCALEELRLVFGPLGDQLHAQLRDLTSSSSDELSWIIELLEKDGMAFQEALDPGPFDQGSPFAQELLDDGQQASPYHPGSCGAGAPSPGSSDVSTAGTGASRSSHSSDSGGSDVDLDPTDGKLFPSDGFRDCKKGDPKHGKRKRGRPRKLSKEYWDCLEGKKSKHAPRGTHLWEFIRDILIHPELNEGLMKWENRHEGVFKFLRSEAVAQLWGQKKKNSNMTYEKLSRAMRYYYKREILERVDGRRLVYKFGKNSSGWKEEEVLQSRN
The conditions noted are these: protein: recombinant; tags: N-terminal GST; dsDNA, one strand shown. The method in brief: as §1

For test [18], the target named is CRX (Homo sapiens, UniProt O43186 1-299). The conditions noted are these: protein: recombinant; tags: N-terminal GST; dsDNA, one strand shown. The essentials:
as §1

Test [19] has as its target ETV1 (Homo sapiens, UniProt P50549 1-477). To be noted: protein: recombinant; tags: N-terminal GST; dsDNA, one strand shown. The essentials:
as §1

1 sequence from paper PMC7862700, “An all-to-all approach to the identification of sequence-specific readers for epigenetic DNA modifications on cytosine” can be followed below.

HSF1, sequence (Q00613 whole entry): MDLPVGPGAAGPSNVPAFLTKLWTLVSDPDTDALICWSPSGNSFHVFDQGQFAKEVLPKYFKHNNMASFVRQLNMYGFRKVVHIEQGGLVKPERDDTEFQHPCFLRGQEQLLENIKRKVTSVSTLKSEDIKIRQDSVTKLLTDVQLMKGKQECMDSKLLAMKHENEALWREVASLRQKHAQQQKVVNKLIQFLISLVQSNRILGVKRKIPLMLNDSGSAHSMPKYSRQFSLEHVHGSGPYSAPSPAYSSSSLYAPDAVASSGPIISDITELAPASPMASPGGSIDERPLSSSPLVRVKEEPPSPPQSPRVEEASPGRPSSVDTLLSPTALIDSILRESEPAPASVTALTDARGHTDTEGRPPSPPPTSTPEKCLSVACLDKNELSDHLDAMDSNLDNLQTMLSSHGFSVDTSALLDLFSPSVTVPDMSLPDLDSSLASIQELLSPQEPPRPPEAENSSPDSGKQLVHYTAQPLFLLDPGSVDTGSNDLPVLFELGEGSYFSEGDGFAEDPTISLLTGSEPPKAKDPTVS
CRX, sequence (O43186 whole entry): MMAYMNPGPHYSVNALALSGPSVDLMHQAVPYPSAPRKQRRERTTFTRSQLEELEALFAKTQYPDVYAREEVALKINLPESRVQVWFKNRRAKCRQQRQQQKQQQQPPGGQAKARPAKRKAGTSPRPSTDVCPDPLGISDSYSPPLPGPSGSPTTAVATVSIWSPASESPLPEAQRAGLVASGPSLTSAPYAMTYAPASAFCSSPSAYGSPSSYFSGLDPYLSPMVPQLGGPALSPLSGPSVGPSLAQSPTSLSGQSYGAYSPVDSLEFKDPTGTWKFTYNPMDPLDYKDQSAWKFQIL
ETV1, sequence (P50549 whole entry): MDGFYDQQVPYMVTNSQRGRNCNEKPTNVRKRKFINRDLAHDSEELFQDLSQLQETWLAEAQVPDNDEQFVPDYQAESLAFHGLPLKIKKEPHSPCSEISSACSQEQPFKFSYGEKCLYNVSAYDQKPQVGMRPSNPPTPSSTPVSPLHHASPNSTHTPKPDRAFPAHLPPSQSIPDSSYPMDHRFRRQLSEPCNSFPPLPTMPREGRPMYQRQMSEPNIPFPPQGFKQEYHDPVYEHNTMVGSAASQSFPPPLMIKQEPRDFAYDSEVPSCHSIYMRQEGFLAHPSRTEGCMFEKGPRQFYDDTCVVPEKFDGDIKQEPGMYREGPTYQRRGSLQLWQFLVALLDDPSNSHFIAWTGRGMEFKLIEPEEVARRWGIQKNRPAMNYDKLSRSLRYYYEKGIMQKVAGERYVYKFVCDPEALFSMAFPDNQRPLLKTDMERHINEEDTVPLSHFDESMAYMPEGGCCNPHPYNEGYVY

For the sequence ATCATG, the binding signal in [1] is 1.21 fold enrichment (6-mer frequency, TF over GST control); in test [2] it was 1.15 fold enrichment (6-mer frequency, TF over GST control); in test [3] it was 1.22 fold enrichment (6-mer frequency, TF over GST control); in test [4] it was 1.1 fold enrichment (6-mer frequency, TF over GST control); in test [5], 1.17 fold enrichment (6-mer frequency, TF over GST control); in test [6], 1.19 fold enrichment (6-mer frequency, TF over GST control). Also, the binding signal in test [7] is 1.06 fold enrichment (6-mer frequency, TF over GST control); in test [8] it was 1.14 fold enrichment (6-mer frequency, TF over GST control); in test [9], 1.15 fold enrichment (6-mer frequency, TF over GST control); in test [10] it was 1.13 fold enrichment (6-mer frequency, TF over GST control); in test [11], 1.09 fold enrichment (6-mer frequency, TF over GST control); in [12], 1.09 fold enrichment (6-mer frequency, TF over GST control). Further, the binding signal in [13] was 1.09 fold enrichment (6-mer frequency, TF over GST control); in [14], 1.09 fold enrichment (6-mer frequency, TF over GST control); in test [15] it was 1.14 fold enrichment (6-mer frequency, TF over GST control); in test [16], 1.18 fold enrichment (6-mer frequency, TF over GST control); in test [17] it was 1.25 fold enrichment (6-mer frequency, TF over GST control); in [18] it was 1.21 fold enrichment (6-mer frequency, TF over GST control). In addition, in [19], the binding signal is 1.19 fold enrichment (6-mer frequency, TF over GST control).
